# Results taken from PubChem BioAssay (NCATS).
# “And” between values parts separate entries of the source, which are not always exact repeats. Identical values can stand only once. Records with an inconclusive call do not appear. Entries that show only a call come without a potency. The source made the active and inactive calls. Unless noted, calls follow the shape of the dose curve; as a rule, active = well fitted curve in the direction sought with a large enough effect; inconclusive = small, poorly fitted or top-dose-only effect, or another doubt; inactive = no such curve, though single readings can be large; an effect the other way counts as inactive or inconclusive.
# Assays:
# [1] = biological target: Cytochrome P450 2C9 (Homo sapiens) (UniProt P11712); assay: Cytochrome P450 family 2 subfamily C member 9 (CYP2C9) small molecule antagonists: luciferase biochemical (cell-free) qHTS assay (AID 1645842; active = well fitted curve in the direction sought with a large enough effect in the repeat runs; an effect the other way counts as inactive or inconclusive; also: nearly all actives have a fitted effect of over 55% in size; also: potency is read from the fitted curve at half-maximal effect)
# In short: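 P450-Glo CYP2C9 system: proluciferin substrate with enzyme in mix containing 0.4% BSA, 10 min at room temperature, then NADPH regeneration solution added and incubated 1 h at 37C. Detection reagent stopped reaction; luminescence read after 20 min as RLU.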
# [2] = Primary qHTS for inhibitors of nuclear receptor binding SET domain protein 2 (NSD2) in an isogenic RCH-ACV NSD2 p.E1099K mutant (9B) (AID 1645876); also: nearly all actives have a fitted effect of over 70% in size; also: potency is read from the fitted curve at half-maximal effect
# [3] = Primary qHTS for inhibitors of nuclear receptor binding SET domain protein 2 (NSD2) in an RCH-ACV wild type WT cells (2C) (AID 1645877); also: nearly all actives have a fitted effect of over 70% in size; also: potency is read from the fitted curve at half-maximal effect
# [4] = Primary qHTS to identify inhibitors of SARS-CoV-2 cell entry (AID 1645846; calls by dose curve; also: nearly all actives have a fitted effect of over 45% in size); conditions: activity change, negative = inhibition: at 57.1 µM (top of the series) unless noted
# In short: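 Inhibition of spike-mediated entry was scored in human ACE2-transfected Expi293F cells. Particles were MLV-pseudotyped with Wuhan-Hu-1 S carrying a 19-aa C-terminal deletion; signal was luciferase after two days, scaled between spike PP and fusion-protein-free PP.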
# [5] = biological target: Rap guanine nucleotide exchange factor 3 (Homo sapiens) (UniProt O95398); assay: Confirmatory qHTS for antagonist of cAMP-regulated guanine nucleotide exchange factor 3 (EPAC1) (AID 1645880); also: nearly all actives have a fitted effect of over 55% in size
# In short: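 Released BODIPY-GDP fluoresces less than Rap1-bound BODIPY-GDP; the signal is followed at 480/540 nm at 5-min intervals over 30 min, after 5 min at room temperature. Reactions contain 100 nM EPAC1, 250 nM RAP1B-BODIPY-GDP and 50 uM GDP; results are normalized to ATA and DMSO.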
# [6] = Cytotoxicity counterscreen for inhibitors of SARS-CoV-2 cell entry (AID 1645845; calls by dose curve; also: nearly all actives have a fitted effect of over 50% in size)
# In short: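 After a 15 min room-temperature ATPLite 1step step, luminescence reflected ATP remaining in HEK293-ACE2 cells exposed to compound for 1 h plus 48 h at 37 C, with percent activity set by cell and no-cell controls.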
# Sequence of Cytochrome P450 2C9 (Homo sapiens) (P11712 whole entry, looked up): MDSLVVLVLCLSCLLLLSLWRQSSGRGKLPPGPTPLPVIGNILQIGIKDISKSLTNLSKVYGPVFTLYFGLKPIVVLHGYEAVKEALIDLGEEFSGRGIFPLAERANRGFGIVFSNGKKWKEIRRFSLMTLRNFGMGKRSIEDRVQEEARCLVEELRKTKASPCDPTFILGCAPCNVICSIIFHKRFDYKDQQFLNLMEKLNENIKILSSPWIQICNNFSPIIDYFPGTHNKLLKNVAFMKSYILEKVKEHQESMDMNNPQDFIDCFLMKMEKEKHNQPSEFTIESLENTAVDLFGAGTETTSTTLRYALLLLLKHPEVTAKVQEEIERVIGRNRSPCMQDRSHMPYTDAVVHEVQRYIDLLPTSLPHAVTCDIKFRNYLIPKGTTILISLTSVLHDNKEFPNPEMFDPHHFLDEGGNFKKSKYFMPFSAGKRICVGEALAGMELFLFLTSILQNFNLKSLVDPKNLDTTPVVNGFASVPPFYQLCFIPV
# Sequence of Rap guanine nucleotide exchange factor 3 (Homo sapiens) (O95398 whole entry, looked up): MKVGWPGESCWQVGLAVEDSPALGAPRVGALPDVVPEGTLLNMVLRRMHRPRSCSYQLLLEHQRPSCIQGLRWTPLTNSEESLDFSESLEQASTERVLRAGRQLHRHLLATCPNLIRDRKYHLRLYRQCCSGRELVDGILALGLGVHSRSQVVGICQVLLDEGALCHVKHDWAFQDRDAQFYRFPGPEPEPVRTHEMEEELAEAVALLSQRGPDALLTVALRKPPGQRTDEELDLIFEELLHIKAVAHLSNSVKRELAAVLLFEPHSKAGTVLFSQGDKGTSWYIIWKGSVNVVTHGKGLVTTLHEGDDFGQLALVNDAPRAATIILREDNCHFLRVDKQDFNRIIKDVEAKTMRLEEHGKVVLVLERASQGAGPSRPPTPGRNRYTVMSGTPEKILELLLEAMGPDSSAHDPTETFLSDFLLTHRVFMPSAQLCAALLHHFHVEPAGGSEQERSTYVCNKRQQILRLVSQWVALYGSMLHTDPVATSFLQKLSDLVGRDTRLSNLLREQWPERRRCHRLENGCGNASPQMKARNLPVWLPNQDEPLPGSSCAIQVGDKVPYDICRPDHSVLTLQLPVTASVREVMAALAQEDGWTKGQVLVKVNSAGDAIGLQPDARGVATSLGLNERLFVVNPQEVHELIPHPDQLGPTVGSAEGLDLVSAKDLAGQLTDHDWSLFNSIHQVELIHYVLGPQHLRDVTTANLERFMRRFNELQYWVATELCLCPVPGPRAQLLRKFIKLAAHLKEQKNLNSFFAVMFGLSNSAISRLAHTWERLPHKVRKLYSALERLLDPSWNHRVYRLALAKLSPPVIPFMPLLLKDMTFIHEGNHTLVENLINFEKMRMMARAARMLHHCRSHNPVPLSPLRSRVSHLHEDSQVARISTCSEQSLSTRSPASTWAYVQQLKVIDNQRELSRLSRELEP
compound,measurement,setting,value
O=[N+]([O-])c1cc([N+](=O)[O-])c2ccccc2c1,Potency,[1],inactive
same,Potency,[2],inactive
same,Potency,[3],inactive
CC(C)(C)NC[C@H](O)c1ccc(O)cc1Cl,Potency,[1],inactive
same,Potency,[2],inactive
same,Potency,[3],inactive
O=c1[nH]c2ccc(Cl)cc2c(N[C@@H]2CN3CCC2CC3)c1-c1nc2ccccc2[nH]1,Potency,[1],10.7 µM (active) and 8.49 µM (active)
same,"activity change, negative = inhibition",[4],-97.1%
same,Potency,[2],64.9 nM (active) and 83.3 nM (active)
same,Potency,[3],51.5 nM (active) and 83.3 nM (active)
CCOC(=O)Nc1ccc(NCc2ccc(F)cc2)cc1N,Potency,[1],9.52 µM (active)
same,"activity change, negative = inhibition",[4],2.18%
same,Potency,[3],inactive
O=S(=O)(c1ccc(Cl)cc1)c1ccc(Cl)cc1,Potency,[1],27.8 µM (active)
same,Potency,[2],inactive
same,Potency,[3],inactive
CN[C@@H](C)[C@H](O)c1ccccc1,Potency,[1],inactive
same,Potency,[2],inactive
same,Potency,[3],inactive
C=CCC1=C(C)C(OC(=O)C2C(C=C(C)C)C2(C)C)CC1=O (stereo not given),Potency,[1],5.02 µM (active)
same,Potency,[2],24.3 µM (active)
same,Potency,[3],34.4 µM (active)
CCC1(CCC(C)C)C(=O)NC(=O)NC1=O,Potency,[1],inactive
same,Potency,[2],inactive
same,Potency,[3],inactive
CCOCCOC(C)=O,Potency,[1],inactive
same,Potency,[2],inactive
same,Potency,[3],inactive
O=C1C(I)=CC(=C(c2cc(I)c(O)c(I)c2)c2ccccc2C(=O)O)C=C1I,Potency,[1],3.09 µM (active)
same,Potency,[2],inactive
same,Potency,[3],inactive
CS(=O)(=O)c1ccc(C(=O)C2C(=O)CCCC2=O)c([N+](=O)[O-])c1,Potency,[1],26.4 µM (active)
same,Potency,[2],inactive
same,Potency,[3],inactive
O=[N+]([O-])c1c2ccccc2cc2ccccc12,Potency,[3],inactive
COCCOCCO,Potency,[3],inactive
CCCCOC(=O)c1ccccc1C(=O)OCc1ccccc1,outcome,[5],inactive
C[C@H](CN1CCCC1)C(=O)c1ccc(C(F)(F)F)cc1,Potency,[6],inactive
same,"activity change, negative = inhibition",[4],-4.68%
N#C/C(=C1\SCC(c2ccccc2Cl)S1)n1ccnc1 (stereo not given),Potency,[6],inactive
same,Potency,[4],inactive
Cc1cccc(-c2[nH]ncc2-c2ccc3ncccc3n2)n1,Potency,[6],inactive
same,"activity change, negative = inhibition",[4],-1.7%
CCNC(=O)c1noc(-c2cc(C(C)C)c(O)cc2O)c1-c1ccc(CN2CCOCC2)cc1,Potency,[6],inactive
same,"activity change, negative = inhibition",[4],-24.6%
CC(=O)OCC(=O)[C@@]1(O)[C@H](C)C[C@H]2[C@@H]3C=C(C)C4=Cc5c(cnn5-c5ccccc5)C[C@]4(C)[C@@H]3[C@@H](O)C[C@@]21C,Potency,[6],inactive
same,Potency,[4],inactive
NC(=O)c1ccc(N(C(N)=O)c2c(F)cccc2F)nc1-c1ccc(F)cc1F,Potency,[6],inactive
same,"activity change, negative = inhibition",[4],-20.8%
COc1ccccc1-c1cccc(-c2c(O)c3cc(C#N)c(Cl)cc3[nH]c2=O)c1,Potency,[6],inactive
same,"activity change, negative = inhibition",[4],-22.8%
Cc1c(C)c2c(c(C)c1OC(=O)c1cccnc1)CC[C@@](C)(CCC[C@H](C)CCC[C@H](C)CCCC(C)C)O2,Potency,[6],inactive
same,Potency,[4],inactive
COc1nc(C)cnc1NS(=O)(=O)c1cccnc1-c1ccc(-c2nnco2)cc1,Potency,[6],inactive
same,Potency,[4],inactive
